# The campaign covered roughly 360,000 compounds. About 4,600 (1.3%) were called active.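 How the source made its calls: active means percent inhibition above its own plate's cutoff, namely the mean of that plate's compound wells plus 3 SD; inactive means the rest.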 For the sample, actives were picked, then their nearest neighbours and some compounds at random.
# Target: Muscarinic acetylcholine receptor M1 (Homo sapiens) (UniProt P11229)
# Test: human M1 muscarinic receptor antagonists, primary screen, CHO-K1 cells, Fluo-8 calcium fluorescence, 1536-well (AID 588852);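 further: peak over basal fluorescence ratio during 140 s after agonist addition; 0% = ACh EC80 plus DMSO and 100% = DMSO alone without agonist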
# Conditions: CHO-K1 hM1, Fluo-8 calcium fluorescence, ACh EC80 antagonist; at 3 µM; hits give high values
# Sequence of Muscarinic acetylcholine receptor M1 (Homo sapiens) (P11229 whole entry, looked up): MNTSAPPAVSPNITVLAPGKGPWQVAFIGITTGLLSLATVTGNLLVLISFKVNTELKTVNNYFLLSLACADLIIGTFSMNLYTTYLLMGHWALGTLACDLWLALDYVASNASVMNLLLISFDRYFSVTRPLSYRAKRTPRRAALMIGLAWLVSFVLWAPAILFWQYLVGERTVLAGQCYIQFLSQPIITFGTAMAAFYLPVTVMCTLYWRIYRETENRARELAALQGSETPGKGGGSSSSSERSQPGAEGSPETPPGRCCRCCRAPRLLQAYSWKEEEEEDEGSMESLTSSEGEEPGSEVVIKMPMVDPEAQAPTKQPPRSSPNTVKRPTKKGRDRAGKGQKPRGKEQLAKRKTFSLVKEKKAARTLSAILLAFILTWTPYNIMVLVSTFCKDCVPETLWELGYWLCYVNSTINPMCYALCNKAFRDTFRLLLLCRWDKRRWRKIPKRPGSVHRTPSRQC
row,Compound,inhibition
1,Cc1cc(C)cc(OCC(=O)OCC(=O)NC2CCCC2)c1,5.15% (inactive)
2,CN1OC[C@@H]2CN(C(=O)c3cccnc3)[C@H](c3ccc(N4CCCCC4)cc3)C[C@@H]21,-0.12% (inactive)
3,COc1ccc(CN(CC(=O)NC2CCCC2)C(=O)CCC(=O)Nc2cc(C)on2)cc1,-0.71% (inactive)
4,CCc1nc2c(OCc3cccc(OC)c3)cccn2c1N(C)C(=O)C(C)C,5.18% (inactive)
5,COc1ccccc1NC(=S)NC(=O)C(C)C,-7.13% (inactive)
6,Clc1cccc(Cl)c1Cn1nnc(-c2cccs2)n1,-2.1% (inactive)
7,O=C(COc1ccc(Cl)cc1)Nc1ccccc1CO,3.31% (inactive)
8,CCc1cccc(NC(=O)COC(=O)C2CCN(c3ccc(C(F)(F)F)cn3)CC2)c1,2.01% (inactive)
9,Cc1cc([N+](=O)[O-])nn1CC(=O)Nc1ccc(Cc2ccncc2)cc1,28.3% (active)
10,C/C(=N\NC(=O)c1ccc2ccccc2c1)c1cccnc1,-15.4% (inactive)
11,Cc1nc(NC(=O)CCC(=O)O)sc1C(=O)N(C)C,2.74% (inactive)
12,COc1ccc(C(=O)NC2CCCc3c2cnn3-c2cccc(C)c2C)c(OC)n1 (stereo not drawn),46.9% (active)
13,COc1ccc(C(CNC(=O)c2cccnc2SC)N2CCOCC2)cc1 (stereo not drawn),-5.53% (inactive)
14,COc1cc(-c2nc(S(=O)(=O)c3ccc(Cl)cc3)c(N(C)C)o2)cc(OC)c1OC,-1.63% (inactive)
15,COc1ccc(OC)c(-c2c(=O)n(OCc3ccccc3Br)c3ccccc3[n+]2[O-])c1,-8.89% (inactive)
16,COC(=O)c1ccc(CN2CCC(CO)(Cc3ccc(OC)cc3)CC2)cc1,53.5% (active)
17,CCN(CC)CCn1c2c(c(SCC(=O)Nc3nc4ccccc4s3)nc1=O)CCCC2,42.1% (active)
18,COC(=O)[C@]1(S(=O)(=O)c2ccccc2)C[C@@H]2ON=C(c3ccc(OC)cc3)[C@@H]2C1,-7.9% (inactive)
19,Nc1nc2cc(Cl)ccc2n1N,-2.44% (inactive)
20,Cc1ccc(C(=O)NCC(=O)NCc2cc(=O)n(C)c(=O)n2C)cc1,-9.92% (inactive)

row,Compound,inhibition
1,Cn1c2ccccc2c2c(C(=O)N3CCN(c4ccc(F)cc4)CC3)cn(C3CCCC3)c(=O)c21,29.7% (active)
2,CCCCNC(=O)CSc1nc2ccc(NC(=O)CSc3nnc(N)s3)cc2s1,-9.73% (inactive)
3,CCN(CC)CCN(C(=O)c1ccc2c(c1)CCCC2)c1nc2c(OC)cccc2s1,14.3% (inactive)
4,COc1ccc(NC(=O)N2CCC(Cc3ccccc3)CC2)cc1,-2.81% (inactive)
5,CC(=O)Nc1cc(-c2ccccc2F)cn2c(-c3cccc(C(F)(F)F)c3)cnc12,-3.02% (inactive)
6,CCCOc1ccc(F)cc1-c1cc(C(=O)NCc2ccc(F)cc2)[nH]n1,1.58% (inactive)
7,Cc1nc(-c2nnc(SCC(=O)Nc3cc(C(F)(F)F)cc(C(F)(F)F)c3)n2C)cs1,-3.69% (inactive)
8,CCNC(=S)N(CCN(CC)CC)Cc1cc2cc3c(cc2[nH]c1=O)OCO3,-13.5% (inactive)
9,Cc1ccc(N(Cc2cc(=O)[nH]c3ccccc23)C(=O)CCl)cc1,41.3% (active)
10,COC(C)(C)[C@]12CC(O)(C(C)C)ON1[C@H]1CCCCC1N2O (stereo partly drawn),2.96% (inactive)
11,O=C(c1ccc(N2CCCC2=O)cc1)N1CCN(c2ccc(C(F)(F)F)cc2[N+](=O)[O-])CC1,53.8% (active)
12,O=C(NC(c1ccc(-c2ccccc2)cc1)c1cnccn1)C1CCN(CCOc2ccc(Cl)cc2Cl)CC1 (stereo not drawn),-16.7% (inactive)
13,CC(=NNC(=O)c1ccc2nc[nH]c2c1)c1ccc(Br)cc1,35.2% (active)
14,CCCCCCCCCCOC(=O)Cn1c(COc2ccc(C)cc2)[n+](C)c2ccccc21,30.8% (inactive)
15,O=S(=O)(c1cccs1)N1CCN(CCOc2ccccc2)CC1,-13.2% (inactive)
16,CSCCC(NC(=O)c1ccccc1)C(=O)N1CCN(Cc2ccc(Cl)cc2)CC1 (stereo not drawn),31.4% (active)
17,O=C(COc1ccc(Cl)cc1)NC(=S)Nc1ccccc1N1CCOCC1,1.11% (inactive)
18,O=C(/C=C/[C@H]1O[C@@H](n2cnc3c(NC(=O)c4ccccc4)ncnc32)[C@H](O)[C@@H]1O)NCc1ccccc1,-2.88% (inactive)
19,CCCC(CNC(=O)COC(=O)C1=NNC(=O)CC1)c1ccc(Cl)cc1Cl (stereo not drawn),-6.04% (inactive)
20,O=C(OCC(=O)N1CCc2ccccc21)C1CCCN1S(=O)(=O)c1ccc(Cl)cc1 (stereo not drawn),-8.54% (inactive)

row,Compound,inhibition
1,CCc1ccc(CN(C)C(C)C(=O)Nc2ccc(S(=O)(=O)N3CCCC3)cc2)cc1 (stereo not drawn),88.9% (active)
2,Cc1nn(C)c(Cl)c1CN1CCC(Oc2ccc(C(=O)N3CCCC3)cc2)CC1,8.44% (inactive)
3,Cc1cccc(C(=O)N2CCC(c3nc4ccccc4s3)CC2)c1,41.2% (active)
4,COc1ccc(NC(=O)c2cccc(Cl)c2)c[n+]1[O-],-8.94% (inactive)
5,COc1ccccc1-c1cc2nc(NCc3cccc(Cl)c3)ccn2n1,-15.4% (inactive)
6,Cc1ccccc1OCC(=O)Nc1ccc(N2CCN(C(=O)C(C)C)CC2)c(Cl)c1,34.5% (active)
7,NC(c1csc(NC(=O)Nc2cccc(C(F)(F)F)c2)n1)C1CCCCC1 (stereo not drawn),2.03% (inactive)
8,CCCNC(=S)NC1CC2CCCC(C1)N2CC(C)C (stereo not drawn),29.5% (inactive)
9,CSCCC(NC(=O)c1ccccc1)C(=O)N1CCCCCCC1 (stereo not drawn),-10.3% (inactive)
10,CCN1CCN(c2c(Cl)cccc2NC(=O)c2ccc(Br)o2)CC1,33% (active)
11,O=C(CN1CCN(c2ccc(F)cc2)CC1)Nc1cccc(C(F)(F)F)c1,-30.1% (inactive)
12,Cc1ccc(CN2CC(C(=O)NNC(=O)Cn3ccc(C(F)(F)F)n3)CC2=O)cc1 (stereo not drawn),-4.1% (inactive)
13,Cc1cc2nc(-c3ccc(Cl)cc3)c(Cc3cccc(F)c3)n2c(C)c1Br,0.42% (inactive)
14,COc1ccccc1C(CNC(=O)c1cccc(NS(=O)(=O)c2ccc(Br)cc2)c1)N(C)C (stereo not drawn),99.2% (active)
15,COC(=O)c1ccc(NC(=O)CSc2nnc(C3CC3)n2C)cc1,-9.89% (inactive)
16,COc1ccccc1C(=O)Nc1ccc(C)c(S(=O)(=O)N2CCCCC2)c1,5.17% (inactive)
17,CCN(CCCNC(=O)CSc1cc(=O)n(C)c2cc(Cl)ccc12)Cc1ccccc1,2.6% (inactive)
18,CCOc1ccc(CN2CCN(Cc3ccc(C)o3)CC2CCO)cc1 (stereo not drawn),0.92% (inactive)
